Experimental findings from the supplement of paper PMC12645437, “Orthogonal IMiD-Degron Pairs Induce Selective Protein Degradation in Cells” (ACS Chemical Biology, 2025) are described below.

The full ranking holds about 8,300 sequences; the median of “log2 fold change of degron read counts, EGFP-low vs EGFP+ sorted cells (limma voom), compound-induced degradation” is about -1.1, and the highest 2% start at about 3.2. The entries come from a sample that favours the highest values as a whole.

In the assay the target is T1, CRBN, Q96SW2.
T1 chain: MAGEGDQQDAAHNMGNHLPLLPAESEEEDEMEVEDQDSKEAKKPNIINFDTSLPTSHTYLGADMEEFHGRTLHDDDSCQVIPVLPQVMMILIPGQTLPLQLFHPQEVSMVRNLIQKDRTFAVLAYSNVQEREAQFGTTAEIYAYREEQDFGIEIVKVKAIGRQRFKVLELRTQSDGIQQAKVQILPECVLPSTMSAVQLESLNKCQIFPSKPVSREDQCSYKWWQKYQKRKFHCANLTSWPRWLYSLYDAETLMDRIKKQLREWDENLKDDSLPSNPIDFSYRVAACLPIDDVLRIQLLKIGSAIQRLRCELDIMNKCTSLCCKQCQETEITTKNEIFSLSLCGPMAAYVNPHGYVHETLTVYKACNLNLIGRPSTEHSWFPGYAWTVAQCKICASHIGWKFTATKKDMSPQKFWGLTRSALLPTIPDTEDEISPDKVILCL
As to the kind of experiment: log2 fold change of degron read counts, EGFP-low vs EGFP+ sorted cells (limma voom), compound-induced degradation; higher = more compound-induced degradation of the degron-EGFP fusion; degrons are variants of IKZF1/3 zinc finger 2; compound dose not given here. Conditions: Jurkat, 18 h.

The mark [1] stands for this setting: compound: compound 19 (5-tert-butyl-thalidomide).
[2] abbreviates: compound: compound 22 (5-morpholino-thalidomide).
Where [3] appears, read: compound: compound 33 (diphenyl IMiD analogue).
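Further: pooled lentiviral library of zinc finger degron-EGFP fusions in mCherry-positive Jurkat cells, FACS-sorted after compound exposure, with degron abundance counted by next-generation sequencing.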

Consider FQCPICGHTFTQKGNLLRHIKL [46F_47Q_49P_50I_52G_53H_54T_55F_67L_, Q9UKT9], for which the “log2 fold change of degron read counts” value under setting [1] is -2.53, the “log2 fold change of degron read counts” value under setting [2] was -2.01, the “log2 fold change of degron read counts” value under setting [3] is -1.64 and the “log2 fold change of degron read counts” value (compound: thalidomide) came out at 0.116.
In the case of FRCEVCGANFTQKGNLLRHIKL [46F_47R_49E_50V_52G_53A_54N_55F_67L_, Q9UKT9], the “log2 fold change of degron read counts” value under setting [1] is -1.19, the “log2 fold change of degron read counts” value under setting [2] is -1.18, the “log2 fold change of degron read counts” value under setting [3] is 1.07 and the “log2 fold change of degron read counts” value (compound: thalidomide) came out at 0.852.
For FHCPVCGADFTQKGNLLRHIKL [46F_47H_49P_50V_52G_53A_54D_55F_67L_, Q9UKT9] the same measures were -0.685, -1.25, 0.492 and -1.46.
With FVCPICGRNFTQKGNLLRHIKL [46F_47V_49P_50I_52G_53R_54N_55F_67L_, Q9UKT9], the “log2 fold change of degron read counts” value is, setting by setting: under setting [1], -1.5; under setting [2], 0.0165; under setting [3], -0.308; (compound: thalidomide) 1.47.
For FDCNICGAGFTQKGNLLRHIKL [46F_47D_49N_50I_52G_53A_54G_55F_67L_, Q9UKT9], the “log2 fold change of degron read counts” value by setting is: under setting [1], -0.56; under setting [2], -1.59; under setting [3], -0.734; (compound: thalidomide) -0.131.
On to FGCNQCGRQFTQKGNLLRHIKL [46F_47G_49N_50Q_52G_53R_54Q_55F_67L_, Q9UKT9], for which the “log2 fold change of degron read counts” value runs as follows: under setting [1], -1.78; under setting [2], -3.61; under setting [3], -1.87; (compound: thalidomide) -1.99.
As to FECNQCGAQFTQKGNLLRHIKL [46F_47E_49N_50Q_52G_53A_54Q_55F_67L_, Q9UKT9], the “log2 fold change of degron read counts” value was -3.22 under setting [1], -3.17 under setting [2], -2.23 under setting [3] and -1.78 (compound: thalidomide).
As for FWCEVCGAVFTQKGNLLRHIKL [46F_47W_49E_50V_52G_53A_54V_55F_67L_, Q9UKT9], the “log2 fold change of degron read counts” value came out at 2.83 under setting [1], 3.43 under setting [2], 2.51 under setting [3] and 0.594 (compound: thalidomide).
Consider FKCEVCGAVFTQKGNLLRHIKL [46F_47K_49E_50V_52G_53A_54V_55F_67L_, Q9UKT9], for which the “log2 fold change of degron read counts” value is -2.3 under setting [1], -3.46 under setting [2], -2.84 under setting [3] and -1.47 (compound: thalidomide).
FSCEVCGAVFTQKGNLLRHIKL [46F_47S_49E_50V_52G_53A_54V_55F_67L_, Q9UKT9]: the “log2 fold change of degron read counts” value runs as follows: under setting [1], 2.19; under setting [2], 1.99; under setting [3], 2.31; (compound: thalidomide) 0.741.
For FCCEVCGAVFTQKGNLLRHIKL [46F_47C_49E_50V_52G_53A_54V_55F_67L_, Q9UKT9] the same measures were 1.18, 1.8, 2.68 and 1.79.
For FTCEVCGAVFTQKGNLLRHIKL [46F_47T_49E_50V_52G_53A_54V_55F_67L_, Q9UKT9], the “log2 fold change of degron read counts” value was -0.209 under setting [1], 1.43 under setting [2], 1.81 under setting [3] and 2.36 (compound: thalidomide).
With FQCEVCGAVFTQKGNLLRHIKL [46F_47Q_49E_50V_52G_53A_54V_55F_67L_, Q9UKT9], the “log2 fold change of degron read counts” value was -0.43 under setting [1], 2.76 under setting [2], 2.39 under setting [3] and 3.71 (compound: thalidomide).
With FACEVCGAVFTQKGNLLRHIKL [46F_47A_49E_50V_52G_53A_54V_55F_67L_, Q9UKT9], the “log2 fold change of degron read counts” value by setting is: under setting [1], 3.24; under setting [2], 2.04; under setting [3], 1.3; (compound: thalidomide) 0.155.
On to FLCEVCGAVFTQKGNLLRHIKL [46F_47L_49E_50V_52G_53A_54V_55F_67L_, Q9UKT9], for which the “log2 fold change of degron read counts” value runs as follows: under setting [1], -1.19; under setting [2], -1.32; under setting [3], 0.896; (compound: thalidomide) 1.47.
Consider FVCEVCGAVFTQKGNLLRHIKL [46F_47V_49E_50V_52G_53A_54V_55F_67L_, Q9UKT9], for which the “log2 fold change of degron read counts” value by setting is: under setting [1], -0.567; under setting [2], 1.18; under setting [3], 2.1; (compound: thalidomide) 2.01.
For FDCEVCGAVFTQKGNLLRHIKL [46F_47D_49E_50V_52G_53A_54V_55F_67L_, Q9UKT9], the “log2 fold change of degron read counts” value is -0.0916 under setting [1], -0.965 under setting [2], 0.432 under setting [3] and 0.0687 (compound: thalidomide).
For FHCEVCGAVFTQKGNLLRHIKL [46F_47H_49E_50V_52G_53A_54V_55F_67L_, Q9UKT9] the same measures were 0.991, 1.24, 1.22 and -0.292.
For FFCEVCGAVFTQKGNLLRHIKL [46F_47F_49E_50V_52G_53A_54V_55F_67L_, Q9UKT9], in that order: 2.87, 3.44, 1.92 and 1.04.
For the sequence FRCSVCGHRFTQKGNLLRHIKL [46F_47R_49S_50V_52G_53H_54R_55F_67L_, Q9UKT9], the “log2 fold change of degron read counts” value is -2.02 under setting [1], -2.85 under setting [2], -2.44 under setting [3] and -2.23 (compound: thalidomide).
For the sequence FYCNQCGHGFTQKGNLLRHIKL [46F_47Y_49N_50Q_52G_53H_54G_55F_67L_, Q9UKT9], the “log2 fold change of degron read counts” value runs as follows: under setting [1], -2.38; under setting [2], -2.88; under setting [3], -2.5; (compound: thalidomide) -2.33.
FNCDVCGAIFTQKGNLLRHIKL [46F_47N_49D_50V_52G_53A_54I_55F_67L_, Q9UKT9]: the “log2 fold change of degron read counts” value was -1.74 under setting [1], -3.02 under setting [2], -1.86 under setting [3] and -2.46 (compound: thalidomide).
As to FWCEQCGAKFTQKGNLLRHIKL [46F_47W_49E_50Q_52G_53A_54K_55F_67L_, Q9UKT9], the “log2 fold change of degron read counts” value runs as follows: under setting [1], 2.4; under setting [2], 1.97; under setting [3], -0.464; (compound: thalidomide) -0.551.
On to LMCNQCGFMCTQKGNLLRHIKL [46L_47M_49N_50Q_52G_53F_54M_55C_67L_, Q9UKT9], for which the “log2 fold change of degron read counts” value is, setting by setting: under setting [1], -1.58; under setting [2], -1.89; under setting [3], -0.98; (compound: thalidomide) -1.42.
For FSCDVCGATFTQKGNLLRHIKL [46F_47S_49D_50V_52G_53A_54T_55F_67L_, Q9UKT9], in that order: 0.618, 0.269, 0.317 and -0.694.
For the sequence FDCEICGHGFTQKGNLLRHIKL [46F_47D_49E_50I_52G_53H_54G_55F_67L_, Q9UKT9], the “log2 fold change of degron read counts” value is -3.03 under setting [1], -3.17 under setting [2], -3 under setting [3] and -2.57 (compound: thalidomide).
In the case of FSCEICGHVFTQKGNLLRHIKL [46F_47S_49E_50I_52G_53H_54V_55F_67L_, Q9UKT9], the “log2 fold change of degron read counts” value under setting [1] is -2.99, the “log2 fold change of degron read counts” value under setting [2] was -2.93, the “log2 fold change of degron read counts” value under setting [3] was -2.63 and the “log2 fold change of degron read counts” value (compound: thalidomide) is -2.67.
As for FYCDQCGAIFTQKGNLLRHIKL [46F_47Y_49D_50Q_52G_53A_54I_55F_67L_, Q9UKT9], the “log2 fold change of degron read counts” value was -1.03 under setting [1], -1.1 under setting [2], -1.87 under setting [3] and -2.56 (compound: thalidomide).
